Where “and” joins values, the source holds several entries; their conditions need not be identical. Equal values may be shown once.
Test system: HT29 RNF43 G659fs (RNF43 659mut, CRISPR-edited)
Test: cell viability activity relative to DMSO (negative = inhibition); higher = more viable cells (less growth inhibition)
Details: 5 µM; 96 h
Procedure: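 Broad Repurposing Library primary screen at a single dose of 5 uM. HT29 sg-Ctrl and HT29 RNF43 G659fs CRISPR-edited isogenic cells were seeded at 2500 cells/well in 384-well plates in duplicate and treated for 96 h. Viability was read by CellTiter-Glo and reported as % activity relative to DMSO, with MG132 as the positive control (negative = growth inhibition).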

SMILES	cell viability activity
COC(=O)C[C@](O)(CCCC(C)(C)O)C(=O)O[C@@H]1C(OC)=C[C@]23CCCN2CCc2cc4c(cc2[C@H]13)OCO4	-92.7%
Nc1ncnc2c1c(-c1cccc(OCc3ccccc3)c1)cn2C1CC(CN2CCC2)C1 (stereo not given)	-55.1%
CC(=O)Nc1nc(C)c(-c2ccc(Cl)c(S(=O)(=O)NCCO)c2)s1	-53.2%
O=C(c1cccc(Cl)c1F)N1CCN(Cc2cccc(Nc3nccs3)n2)CC1	-27.7%
CC1(C)CC[C@]2(C(=O)O)CC[C@]3(C)[C@H](C(=O)C=C4[C@@]5(C)C=C(C#N)C(=O)C(C)(C)[C@@H]5CC[C@]43C)[C@@H]2C1	-88.2%
Cc1ccc2c(Br)cc(Br)c(OC(=O)c3ccccc3)c2n1	-27.6%
Cn1cc(CNCC2CCN(c3ncc(C(=O)NO)cn3)CC2)c2ccccc21	-95.9%
CO[C@@H](C(=O)N1Cc2[nH]nc(NC(=O)c3ccc(N4CCN(C)CC4)cc3)c2C1)c1ccccc1	-62%
O=C1[C@H](Cc2ccc(O)cc2)N2C(=O)CCN(C(=O)NCc3ccccc3)[C@H]2CN1Cc1cccc2ccccc12	-58.4%
COc1ccc(NC(=O)c2ccc(-c3ccc(-c4noc(C)n4)cc3C)cc2)cc1N1CCN(C)CC1	-61%
CCN(c1cc(C#CCN2CCOCC2)cc(C(=O)NCc2c(C)cc(C)[nH]c2=O)c1C)[C@H]1CC[C@H](N(C)CCOC)CC1	-37.5%
CC(=O)c1cc2c(o1)C(=O)c1ccccc1C2=O	-97.1%
CCCCCCCCCCCCCCC[C@@H](O)[C@@H](N)CO	-36.8%
CNC(=O)c1c(F)cccc1Nc1nc(Nc2cc3c(cc2OC)CCN3C(=O)CN(C)C)nc2[nH]ccc12	-31.8%
CC(=O)O[C@@]12CO[C@@H]1C[C@H](O)[C@@]1(C)C(=O)[C@H](O)C3=C(C)[C@@H](OC(=O)[C@H](O)[C@@H](NC(=O)OC(C)(C)C)c4ccccc4)C[C@@](O)([C@@H](OC(=O)c4ccccc4)[C@H]21)C3(C)C	-58.2%
Clc1ccc(COC(Cn2ccnc2)c2ccc(Cl)cc2Cl)cc1 (stereo not given)	-23.9%
CNC(=O)c1cccc(-c2ccc3c(N4CCOC[C@@H]4C)nc(N4CCOC[C@@H]4C)nc3n2)c1	-62.5%
c1ccc2c(CCNc3ccc(Nc4ccncc4)cc3)c[nH]c2c1	-93.4%
COC(=O)c1ccc2c(C(=Nc3ccc(N(C)C(=O)CN4CCN(C)CC4)cc3)c3ccccc3)c(O)[nH]c2c1	-73.8%
CN(C)c1ccc(C(=O)NCCCCCCC(=O)NO)cc1	-84.4%

SMILES	cell viability activity
C[C@H]1O[C@H](O[C@H]2[C@H](O)[C@@H](O)[C@@H](O[C@H]3[C@H](O)[C@@H](O)C(O)O[C@@H]3CO)O[C@@H]2CO)[C@H](O)[C@@H](O)[C@@H]1N[C@H]1C=C(CO)[C@@H](O)[C@H](O)[C@H]1O (stereo not given in full)	-83.5%
O=c1[nH]c(=O)n([C@H]2C[C@H](O)[C@@H](CO)O2)cc1F	-58.1% and -58.2%
CC1(C)CC(Oc2ccc(-c3ccc(-c4cn[nH]c4)cc3O)nn2)CC(C)(C)N1	-77%
Cc1ccc(C(=O)Nc2ccc(CN3CCN(C)CC3)c(C(F)(F)F)c2)cc1C#Cc1cnc2cccnn12	-86.7%
CCCSc1ccc2[nH]c(NC(=O)OC)nc2c1	-63.8%
CCN(CC)CCNC(=O)c1ccc(NC(C)=O)cc1	-53.2%
Nc1ccc(-c2ccc3ncc4ccc(=O)n(-c5cccc(C(F)(F)F)c5)c4c3c2)cn1	-63.8%
COc1cc([C@@H]2c3cc4c(cc3[C@@H](O[C@@H]3O[C@@H]5CO[C@@H](c6cccs6)O[C@H]5[C@H](O)[C@H]3O)[C@H]3COC(=O)[C@H]23)OCO4)cc(OC)c1O	-84.4% and -59.9%
Cn1c(=O)c(F)c(Nc2ccc(I)cc2F)c2c(=O)n(C[C@@H](O)CO)cnc21	-86.8%
C[C@@H](NCCCc1cccc(C(F)(F)F)c1)c1cccc2ccccc12	-78.1%
Cc1ccc(C(=O)Nc2ccc(CN3CCN(C)CC3)c(C(F)(F)F)c2)cc1C#Cc1cnc2[nH]ncc2c1	-96.2%
CC[C@H](C)[C@@H]([C@@H](CC(=O)N1CCC[C@H]1[C@H](OC)[C@@H](C)C(=O)N[C@@H](Cc1ccccc1)c1nccs1)OC)N(C)C(=O)[C@@H](NC(=O)[C@H](C(C)C)N(C)C)C(C)C	-55.7%
CC[C@]1(O)C[C@H]2CN(CCc3c([nH]c4ccccc34)[C@@](C(=O)OC)(c3cc4c(cc3OC)N(C=O)[C@H]3[C@@](O)(C(=O)OC)[C@H](OC(C)=O)[C@]5(CC)C=CCN6CC[C@]43[C@@H]65)C2)C1	-28.3%
C[C@@H](CN1CC(=O)NC(=O)C1)N1CC(=O)NC(=O)C1	-48.1%
CCCCCCOc1nsnc1C1=CCCN(C)C1	-59.1%
CN(c1ncccc1CNc1nc(Nc2ccc3c(c2)CC(=O)N3)ncc1C(F)(F)F)S(C)(=O)=O	-83.7%
O=C(Nc1ccccc1-c1cn2c(CN3CCNCC3)csc2n1)c1cnc2ccccc2n1	-74.8%
Nc1c2ccccc2nc2ccccc12	-86.1%
Cc1cc(Nc2cc(N3CCN(C)CC3)nc(Sc3ccc(NC(=O)C4CC4)cc3)n2)n[nH]1	-22.2%
CN(C)C/C=C/C(=O)Nc1cc2c(Nc3ccc(F)c(Cl)c3)ncnc2cc1O[C@H]1CCOC1	-26.4%
